The full ranking holds about 9,900 sequences; the median of “r (bound/input frequency ratio)” is about 0.7, and the highest 2% start at about 6.5. The sample as a whole holds a higher share of the highest values than the screen did.
B1: ENSMUSG00000022095.20|Fam160b2 (ssRNA)
RNA: GGGAGUUCUACAGUCCGACGAUCGCUUCGAUAUCCGCAUGCUAGGUGGGGGAAGAUUCCUGCCUGUGUACUUCUGCCCACGGGCAGUCUCCUGCCUGGCCAUGCUGCCACUCUGUCCUCCAUGCCGGGGACUUCAGCUGCAGGACACCUCACCUGUUGACCCCACGAGCUGAGGUUUCAAGGAGGUGCUGGCUCCUAAGGCAGUGGUAUUCUUGGAGCCUUUUAGAGGAGCUAGAGGAUGGCCAGUGAGCGCCUAGAUGCUGCCCUGCAUGUGUUGCGUGACUAUCUCUGCUAUAUUGUGACCCUCUUGCGGUCGCACUAGUGUGGAAUUCUCGGGUGUCAAGG
B2: ENSMUSG00000058297.107|Spock2|69:74 (ssRNA)
RNA: GGGAGUUCUACAGUCCGACGAUCGCUUCGAUAUCCGCAUGCUAUGAGGCAGGACCUGUACACACAGCAAGGCUUACUAUCCGUCUCCUGACAUCCGAAGAGCUCGUCGCAGCACACACUAAUGGCCCUUGGGCUGCACGUGGUUAAGCAUAGCUGUCUCUGUGGCCCAACACAAAGAGGUAAACUUACUUAAAACACAGGGGUUUUGUUGCUGUUUGUUUUUUGUUAGUUUGUUUGUUGAUAAUUGGAUUGAGGAGUUAAUCCUCUGUCACAAUGUCAAAAGCAUGGACAUCCCUGAUAGAUUCUCUUGCGGUCGCACUAGUGUGGAAUUCUCGGGUGUCAAGG
B3: ENSMUSG00000061578.1365|Ksr2|224:228 (ssRNA)
RNA: GGGAGUUCUACAGUCCGACGAUCGCUUCGAUAUCCGCAUGCUACAGGACAGCCCAGCUUCCCACUCCAGACAUGUUGUUCUUACAUCUCUGACCCAGUGAUCUUUCUAGGGGUCUGUCACAUGUCCCAACAGGUGGACAGCUCUCCAAGUCACCAACCUGAGGAAAAUAUCCCUCCUUGUAAAAAGGCUUUCUCUUUGUAAAUGAUUCUGUUGCCUUUUUCUAAACACAAAGUAUAUAUACCUAUAAAUGCUAUAUAUAUUAUAUAACACAAUAUACAUAAAGACUACUUCUUGUACAGCCCUCUCUUGCGGUCGCACUAGUGUGGAAUUCUCGGGUGUCAAGG
B4: ENSMUSG00000004113.365|Cacna1b (ssRNA)
RNA: GGGAGUUCUACAGUCCGACGAUCGCUUCGAUAUCCGCAUGCUAUAUACAAAGGCACAAUACCCUGAAACUUUAACAGAGUAUUUUAUUCCAGUAGGGUAAAAUUAAACGGGACUCUUGGACUGCGCAUGUGACUGCACCCACGUUGCAACAGAGAAGGAUGUGCAUUUUGAUACUGAUGUUCUGUCUCUGUUCCAGCCCCAGCCCCCUUUUCUCUUGAGUGUUGAAUGUAUACAUUCUGUGUGGAACUACAGCUGCCUCAGACAAUCCUGGGUUGGGAAUCAUCUUUAUCCCACAUCAACAUACUCUUGCGGUCGCACUAGUGUGGAAUUCUCGGGUGUCAAGG
B5: ENSMUSG00000058297.177|Spock2 (ssRNA)
RNA: GGGAGUUCUACAGUCCGACGAUCGCUUCGAUAUCCGCAUGCUAUGUCAUCAUAUAGCUGAGAUUUGGAGUAGCCUGCUAUGAGGGCUUGCAGUUGCACUCUCUGUUCCCUGGCGAGGGUCCCCCUUGUCCCAAGGAGCAGAGGACCAGCAAGCAGCCCGUGUCUGCUCACCUUCUCCCUGACCCUCUAGGAAAUGGUUCCCUCUUGCCCCGACCAAUAGAAGGGCGUGUCCCCGAGACCCUUGUGAGGAACCACGGGGAGCUGUGACUUCCUGUGCCCAGAAGGUCCUGGAGGAGAGGCCCCACUCUUGCGGUCGCACUAGUGUGGAAUUCUCGGGUGUCAAGG
B6: ENSMUSG00000058297.112|Spock2|39:44 (ssRNA)
RNA: GGGAGUUCUACAGUCCGACGAUCGCUUCGAUAUCCGCAUGCUAUACUAUCCGUCUCCUGACAUCCGAAGAGCUCGUCGCAGCACACACUAAUGGCCCUUGGGCUGCACGUGGUUAAGCAUAGCUGUCUCUGUGGCCCAACACAAAGAGGUAAACUUACUUAAAACACAGGGGUUUUGUUGCUGUUUGUUUUUUGUUAGUUUGUUUGUUGAUAAUUGGAUUGAGGAGUUAAUCCUCUGUCACAAUGUCAAAAGCAUGGACAUCCCUGAUAGAUUAUCUCUCAACCUAGUCCCGAGUAACCAGAGCUCUUGCGGUCGCACUAGUGUGGAAUUCUCGGGUGUCAAGG
B7: ENSMUSG00000022095.12|Fam160b2|69:73 (ssRNA)
RNA: GGGAGUUCUACAGUCCGACGAUCGCUUCGAUAUCCGCAUGCUAAACUUCUCUCCACCUCCAGAAGGGCAAGUCUGAGCCAGGAGCAUGACGGGUGGGGGAAGAUUCCUGCCACACAACUUCUGCCCACGGGCAGUCUCCUGCCUGGCCAUGCUGCCACUCUGUCCUCCAUGCCGGGGACUUCAGCUGCAGGACACCUCACCUGUUGACCCCACGAGCUGAGGUUUCAAGGAGGUGCUGGCUCCUAAGGCAGUGGUAUUCUUGGAGCCUUUUAGAGGAGCUAGAGGAUGGCCAGUGAGCGCCUACUCUUGCGGUCGCACUAGUGUGGAAUUCUCGGGUGUCAAGG
B8: ENSMUSG00000028439.123|Fam219a|54:58 (ssRNA)
RNA: GGGAGUUCUACAGUCCGACGAUCGCUUCGAUAUCCGCAUGCUACUGAGGGUUGGGAAGGUAAGAUGGGCCUUAGAGAGAAGCCAGGUUUGGGGAUGCAUACACCUGUUCUCACCGGUCUCUAACCAGUGCAUCUGUCUCUCUGCCUCAUCCCCACACCGCCCUGCCACCCCCAGUCUUCUGUCUAUUGGUUCCAGGCUGGAAGCAAGAGAUAAGGCUGGCCUCCUGUGCCCCAUUGCCAUUUCACCCUAGCUCAAAGUCCAGGAGCCAGGCUUCCAGAAAGGCUCUUCAAGAGCAAGCUUAAGCUCUUGCGGUCGCACUAGUGUGGAAUUCUCGGGUGUCAAGG
B9: ENSMUSG00000042529.393|Kcnj12 (ssRNA)
RNA: GGGAGUUCUACAGUCCGACGAUCGCUUCGAUAUCCGCAUGCUAUCCGACUUGAGUCCCUGCCCUGCCCUGGUUAUGCAGGCUGUACGACGCAGUGUGCAUCAGUCUGAGGAGUCUGGUGGUAAGUAAGCCUCUGCAGCAGACCCUGUCGGAGGCCAUGGGGGCGUGUGUGUGUGUGUGUGUGUGUGUGUGUGUGUGUGUGUGUGUGUGUGUGUGUGAACAUGUGUGAGGGUGUGGAGGUCCCAGGGUGUGUGUAUGUGAAUGUCAGUGGCUUGGGUGCUGUGUGGAGAGAGAGAGAGAGAGAGCUCUUGCGGUCGCACUAGUGUGGAAUUCUCGGGUGUCAAGG
B10: ENSMUSG00000042529.398|Kcnj12 (ssRNA)
RNA: GGGAGUUCUACAGUCCGACGAUCGCUUCGAUAUCCGCAUGCUAAUGCAGGCUGUACGACGCAGUGUGCAUCAGUCUGAGGAGUCUGGUGGUAAGUAAGCCUCUGCAGCAGACCCUGUCGGAGGCCAUGGGGGCGUGUGUGUGUGUGUGUGUGUGUGUGUGUGUGUGUGUGUGUGUGUGUGUGUGUGAACAUGUGUGAGGGUGUGGAGGUCCCAGGGUGUGUGUAUGUGAAUGUCAGUGGCUUGGGUGCUGUGUGGAGAGAGAGAGAGAGAGAGAGAGAGAGAGAGAGAGAGAGAGAGAGAGAGCUCUUGCGGUCGCACUAGUGUGGAAUUCUCGGGUGUCAAGG
B11: ENSMUSG00000042529.392|Kcnj12 (ssRNA)
RNA: GGGAGUUCUACAGUCCGACGAUCGCUUCGAUAUCCGCAUGCUAGAUCAGUCCGACUUGAGUCCCUGCCCUGCCCUGGUUAUGCAGGCUGUACGACGCAGUGUGCAUCAGUCUGAGGAGUCUGGUGGUAAGUAAGCCUCUGCAGCAGACCCUGUCGGAGGCCAUGGGGGCGUGUGUGUGUGUGUGUGUGUGUGUGUGUGUGUGUGUGUGUGUGUGUGUGUGUGAACAUGUGUGAGGGUGUGGAGGUCCCAGGGUGUGUGUAUGUGAAUGUCAGUGGCUUGGGUGCUGUGUGGAGAGAGAGAGAGCUCUUGCGGUCGCACUAGUGUGGAAUUCUCGGGUGUCAAGG

The binders below were run against TDP-43 (Homo sapiens, UniProt Q13148 1-414) (assay: RNA Bind-n-Seq with designed 260-mer pool; 25 mM Tris-HCl, 150 mM KCl, 3 mM MgCl2, BSA (printed 500 mg/mL), 20 units/mL SUPERase IN; pH not stated; 500 nM RNA pool, 1 h, 4 C; TDP-43 5, 50, 500 nM; high values mean tight binding). Conditions: protein: recombinant; tags: SBP (GST cleaved off with PreScission; pGEX-GST-SBP).
Outline: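 Duplicate measurements used two independent batches of recombinant SBP-tagged TDP-43, which was captured on streptavidin beads at 5, 50 or 500 nM. The beads were incubated with 500 nM of an in vitro-transcribed 260-nt 3′ UTR oligo pool for 1 h at 4 °C in 25 mM Tris-HCl, 150 mM KCl, 3 mM MgCl2, BSA and SUPERase IN. After washing, biotin elution, reverse transcription, PCR amplification and sequencing, binding was expressed as R: each oligo's normalized read abundance in the bound sample over its abundance in input.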

TDP-43, sequence (Q13148 whole entry): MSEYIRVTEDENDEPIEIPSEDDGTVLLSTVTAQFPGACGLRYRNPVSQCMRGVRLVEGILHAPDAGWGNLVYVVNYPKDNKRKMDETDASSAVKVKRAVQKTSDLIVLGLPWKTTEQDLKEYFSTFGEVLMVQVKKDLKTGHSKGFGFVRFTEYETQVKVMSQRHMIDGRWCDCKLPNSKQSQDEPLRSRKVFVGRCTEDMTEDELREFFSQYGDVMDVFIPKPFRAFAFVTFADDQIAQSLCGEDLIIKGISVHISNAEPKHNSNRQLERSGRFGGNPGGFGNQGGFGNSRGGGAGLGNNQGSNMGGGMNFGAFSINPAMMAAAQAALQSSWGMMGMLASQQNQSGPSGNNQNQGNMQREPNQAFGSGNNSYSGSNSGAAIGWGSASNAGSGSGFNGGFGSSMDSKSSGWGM

Binder	binding signal
B1	0.487 R (bound/input frequency ratio)
B2	1.04 R (bound/input frequency ratio)
B3	0.125 R (bound/input frequency ratio)
B4	0.216 R (bound/input frequency ratio)
B5	0.086 R (bound/input frequency ratio)
B6	1.33 R (bound/input frequency ratio)
B7	0.253 R (bound/input frequency ratio)
B8	0.5 R (bound/input frequency ratio)
B9	5.42 R (bound/input frequency ratio)
B10	5.26 R (bound/input frequency ratio)
B11	7.12 R (bound/input frequency ratio)

From article PMC12864922, “TDP-43 directly inhibits mRNA accumulation in neurites through modulation of mRNA stability”
